# The full list was thinned out, with the strongest signals kept by preference.
# Legend:
# Assay in all cases: glycan array binding signal (z-score within array); higher = stronger binding
# Settings in all cases: glycan notation: IUPAC condensed, linker removed
# [1] = target: GalNAc(b1-3)Gal(a1-4)Gal(b1-4)GlcNAc(b1-3)Gal(b1-4)Glc
# In short: (§1)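 The Consortium for Functional Glycomics database supplied 3228 glycan arrays, of which those lacking an available protein sequence were dropped. The binding signal, a within-array Z-score, was averaged across arrays of the same protein sequence and across linkers. Negative scores can be read as non-binding.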
# GalNAc(b1-4)Gal(b1-4)Glc = target: GalNAc(b1-4)Gal(b1-4)Glc
# In short: as §1
# GalNAc6S(b1-4)GlcNAc = target: GalNAc6S(b1-4)GlcNAc
# In short: as §1
# [2] = target: GlcNAc(a1-4)Gal(b1-4)GalNAc
# In short: as §1
# [3] = target: GlcNAc(a1-4)Gal(b1-4)GlcNAc
# In short: as §1
# [4] = target: GlcNAc(a1-4)Gal(b1-4)GlcNAc(b1-3)Gal(b1-4)GlcNAc(b1-3)Gal(b1-4)GlcNAc
# In short: as §1
# [5] = target: GlcNAc(b1-2)Man(a1-3)[GlcNAc(b1-2)Man(a1-6)]Man(b1-4)GlcNAc(b1-4)[Fuc(a1-6)]GlcNAc
# In short: as §1
# [6] = target: GlcNAc(b1-2)Man(a1-3)[GlcNAc(b1-4)][GlcNAc(b1-2)Man(a1-6)]Man(b1-4)GlcNAc(b1-4)[Fuc(a1-6)]GlcNAc
# In short: as §1
# [7] = target: Man(a1-3)[Man(a1-6)]Man(a1-6)[Man(a1-3)]Man(b1-4)GlcNAc(b1-4)GlcNAc
# In short: as §1
# Man(b1-4)GlcNAc = target: Man(b1-4)GlcNAc
# In short: as §1
# [8] = target: Neu5Ac(a2-3)Gal(b1-3)GalNAc(b1-3)Gal(a1-4)Gal(b1-4)Glc
# In short: as §1
# [9] = target: Neu5Ac(a2-3)Gal(b1-4)GlcNAc(b1-2)Man(a1-3)[GlcNAc(b1-4)][Neu5Ac(a2-3)Gal(b1-4)GlcNAc(b1-2)Man(a1-6)]Man(b1-4)GlcNAc(b1-4)GlcNAc
# In short: as §1
# [10] = target: Neu5Ac(a2-3)Gal(b1-4)GlcNAc(b1-3)Gal(b1-4)GlcNAc(b1-3)Gal(b1-4)GlcNAc(b1-2)Man(a1-3)[Neu5Ac(a2-3)Gal(b1-4)GlcNAc(b1-3)Gal(b1-4)GlcNAc(b1-3)Gal(b1-4)GlcNAc(b1-2)Man(a1-6)]GalNAc
# In short: as §1
# [11] = target: Neu5Ac(a2-3)Gal(b1-4)GlcNAc(b1-3)[Neu5Ac(a2-3)Gal(b1-4)GlcNAc(b1-6)]GalNAc
# In short: as §1
# Neu5Ac(a2-3)GalNAc = target: Neu5Ac(a2-3)GalNAc
# In short: as §1
# [12] = target: Neu5Ac(a2-3)[GalNAc(b1-4)]Gal(b1-4)GlcNAc
# In short: as §1
# [13] = target: Neu5Ac(a2-6)Gal(b1-4)GlcNAc(b1-2)Man(a1-3)[Man(a1-6)]Man(b1-4)GlcNAc(b1-4)GlcNAc
# In short: as §1
# [14] = target: Neu5Ac(a2-6)Gal(b1-4)GlcNAc(b1-2)Man(a1-6)[Man(a1-3)]Man(b1-4)GlcNAc(b1-4)GlcNAc
# In short: as §1
# [15] = target: Neu5Ac(a2-6)Gal(b1-4)GlcNAc(b1-2)[Neu5Ac(a2-6)Gal(b1-4)GlcNAc(b1-4)]Man(a1-3)[GlcNAc(b1-4)][Neu5Ac(a2-6)Gal(b1-4)GlcNAc(b1-4)Man(a1-6)]Man(b1-4)GlcNAc(b1-4)GlcNAc
# In short: as §1
# [16] = target: Neu5Ac(a2-6)Gal(b1-4)GlcNAc(b1-3)Gal(b1-4)GlcNAc(b1-3)Gal(b1-4)GlcNAc(b1-2)Man(a1-3)[Neu5Ac(a2-6)Gal(b1-4)GlcNAc(b1-3)Gal(b1-4)GlcNAc(b1-3)Gal(b1-4)GlcNAc(b1-2)Man(a1-6)]GalNAc
# In short: as §1
# [17] = target: Neu5Ac(a2-6)Gal(b1-4)GlcNAc(b1-3)Gal(b1-4)GlcNAc(b1-6)[Gal(b1-3)]GalNAc
# In short: as §1
# [18] = target: Neu5Ac(a2-6)Gal(b1-4)GlcNAc(b1-3)Gal(b1-4)[Fuc(a1-3)]GlcNAc(b1-3)Gal(b1-4)[Fuc(a1-3)]GlcNAc
# In short: as §1
# [19] = target: Neu5Ac(a2-6)Gal(b1-4)GlcNAc(b1-3)GalNAc
# In short: as §1
# [20] = target: Neu5Ac(a2-6)GlcNAc(b1-4)GlcNAc(b1-4)GlcNAc
# In short: as §1
# Neu5Ac(a2-8)Neu5Ac = target: Neu5Ac(a2-8)Neu5Ac
# In short: as §1
# [21] = target: Neu5Ac(a2-8)Neu5Gc(a2-3)Gal(b1-4)GlcNAc
# In short: as §1
# [22] = target: Neu5Gc(a2-3)Gal(b1-4)GlcNAc
# In short: as §1
binder,measurement,setting,value
PX14375F-bfa-539-21-539 (Bacteroides fragilis) (protein) EDFLQKDPPSSPSQSVFWQKKSDFESALAGTYSVMYSGVFSQIMPCLDGLTDNAIVQHSEGTYGWAKTIAQGDLTPNQGGFVTDIYGNCYKGIARVHILMEQLDQYTGSDISADEKKFMLAQCKALRGYFYSWLYQCYKEVPVVTQSLDLNTMYQPKATRAEVLNRVMTDYDEAISELPDKLYSDSQTSGRFTVSAVKALKARILLFDAYDSNGKAISSKMEEVLTLLQSIKGYSLAARVRDNFISEKQLASPEIMFSVRFLRPNLTHSMDLYYGAWAVLDPTRNMVDAFECTDGKPWGESPLTVRPDESILYGNDDALKKAERAKMFMNRDRRLYESVNHSMMANFVDDGFKDEEVQVNESNNKGPTGFSALKYVQPTDVTPGYSTVSDADIVVLRYAHVLLMIAEAENEAHGATTTALNAINEVRTRSGQPAIEAGISQDDLRERIRNEWRIETCFEGLRYFQLKRWKLMDKRVNGVEDPAYPGYIKVYKPAFEFFPIPQSEIDKAGGVLKQDPAYE,glycan array binding signal (z-score),[1],-0.311
same,glycan array binding signal (z-score),GalNAc(b1-4)Gal(b1-4)Glc,0.504
same,glycan array binding signal (z-score),GalNAc6S(b1-4)GlcNAc,-0.468
same,glycan array binding signal (z-score),[2],-0.334
same,glycan array binding signal (z-score),[3],0.011
same,glycan array binding signal (z-score),[4],-0.081
same,glycan array binding signal (z-score),[5],-0.47
same,glycan array binding signal (z-score),[6],-0.471
same,glycan array binding signal (z-score),[7],-0.28
same,glycan array binding signal (z-score),Man(b1-4)GlcNAc,-0.448
same,glycan array binding signal (z-score),[8],-0.715
same,glycan array binding signal (z-score),[9],0.245
same,glycan array binding signal (z-score),[10],4.15
same,glycan array binding signal (z-score),[11],-0.205
same,glycan array binding signal (z-score),Neu5Ac(a2-3)GalNAc,-0.323
same,glycan array binding signal (z-score),[12],-0.459
same,glycan array binding signal (z-score),[13],-0.309
same,glycan array binding signal (z-score),[14],-0.518
same,glycan array binding signal (z-score),[15],-0.061
same,glycan array binding signal (z-score),[16],2.67
same,glycan array binding signal (z-score),[17],-0.919
same,glycan array binding signal (z-score),[18],-0.045
same,glycan array binding signal (z-score),[19],-0.096
same,glycan array binding signal (z-score),[20],-0.585
same,glycan array binding signal (z-score),Neu5Ac(a2-8)Neu5Ac,-0.05
same,glycan array binding signal (z-score),[21],15.8
same,glycan array binding signal (z-score),[22],-0.782

# — the supplement of paper PMC8728848
